Reference: PubChem BioAssay (NCATS)
A number with no mark means an inactive call. Active and inactive are the calls of the source. How the calls were made is not given here.

Test system: HIV-1 nucleocapsid protein NCp7 (binding to TG oligonucleotide)
Assay: HIV Nucleocapsid (AID 346);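 further: potency is for inhibitors that block NC binding and lower polarization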
Conditions: HIV-1 NC / fluorescein-TGTGTGTG probe, fluorescence polarization
How it was run: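 Fluorescence polarization binding of 100 nM HIV-1 NC to 10 nM fluorescein-labelled TG4xF oligonucleotide. Buffer was Hepes pH 7.5 with 250mM NaCl, 1uM ZnCl2, TCEP and 2-mercaptoethanol. Compounds were incubated 1 hr at room temperature before the read.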
Potency means the concentration at half of the fitted maximal effect.

| Structure (SMILES) | Potency |
| --- | --- |
| O=C(Oc1ccccc1)N1CCC[C@@]2(CCN(c3ncccn3)C2)C1 | > 20 µM |
| O=C(c1csnn1)N1CCC2(CCCN(c3ccc(-c4ccccc4)cc3)C2)CC1 | > 20 µM |
| O=c1cnc2cnc(N3CCOCC3)nc2n1Cc1cccs1 | > 20 µM |
| Cc1cnc(CNc2ncnc3ccc(-c4ccccc4C#N)cc23)cn1 | > 20 µM |
| COCCn1c(=O)c(-c2ccccc2)nc2cnc(N3CCN(C)CC3)nc21 | > 20 µM |
| O=C(c1csnn1)N1CCC2(CCCN(C(c3ccccc3)c3ccccc3)C2)CC1 | > 20 µM |
| O=c1c(CCc2ccccc2)nc2cncnc2n1-c1ccccc1 | > 20 µM |
| COCCn1c(=O)c(-c2cccs2)nc2cnc(OCc3ccccc3)nc21 | > 20 µM |
| N#Cc1ccc(CN2CC3(CCN(C(=O)c4cc(C(F)(F)F)cc(C(F)(F)F)c4)CC3)C2)cc1 | > 20 µM |
| Clc1ccccc1-c1ccc2ncnc(NC3CCNCC3)c2c1 | > 20 µM |
| O=C(c1ccco1)N1CCC2(CCN(Cc3nccs3)CC2)CC1 | > 20 µM |
| Cn1cccc1C(=O)N1CCC2(CCCN(C(c3ccccc3)c3ccccc3)C2)CC1 | > 20 µM |
| COc1ncc2nc(-c3ccccc3)c(=O)n(C3CC3)c2n1 | > 20 µM |
| CN(C)c1ncc2nc(-c3cccs3)c(=O)n(CCC#N)c2n1 | 0.319 µM (active) |
| Cc1noc(C)c1-c1nccc(NC2CC2)n1 | > 20 µM |
| COc1cccc(-c2nccc(N(C)Cc3ccco3)n2)c1 | > 20 µM |
| COc1ccc(Oc2ncc3nc(-c4cccs4)c(=O)n(C)c3n2)cc1 | > 20 µM |
| COc1cccc(Nc2ncc3ncc(=O)n(CCc4ccccc4)c3n2)c1 | > 4 µM |
| COc1ccc(NC(=O)N2CC[C@@]3(CCCN(S(C)(=O)=O)C3)C2)cc1 | > 20 µM |
| O=S(=O)(c1ccccc1)N1CCC[C@@]2(CCN(c3ncccn3)C2)C1 | > 20 µM |

| Structure (SMILES) | Potency |
| --- | --- |
| CNc1ccnc(-c2ccccc2CN(C)C)n1 | > 20 µM |
| COc1cccc(Cn2c(=O)c(-c3ccc(Cl)cc3)nc3cnc(N4CCNCC4)nc32)c1 | > 20 µM |
| Cn1c(=O)c(-c2ccccc2)nc2cncnc21 | > 20 µM |
| COc1cccc(Cn2c(=O)c(-c3cc(F)cc(F)c3)nc3cnc(N4CCN(C)CC4)nc32)c1 | > 20 µM |
| CN(C)C(=O)c1ccc(-c2cncnc2-n2ccnc2)cc1 | > 20 µM |
| COc1cccc(-c2nc(NCc3cnc(C)cn3)c3ccccc3n2)c1 | > 20 µM |
| COc1ccc(-n2c(=O)cnc3cnc(N4CCN(C)CC4)nc32)cc1 | > 20 µM |
| CN(C)c1ncc2ncc(=O)n(Cc3ccc(F)cc3)c2n1 | > 20 µM |
| Cn1c(=O)c(-c2ccc(F)cc2)nc2cnc(Oc3ccccc3)nc21 | > 20 µM |
| CNc1nc(-c2c(C)noc2C)nc2ccccc12 | > 20 µM |
| COCCn1c(=O)c(-c2cccs2)nc2cnc(N3CCN(C)CC3)nc21 | > 20 µM |
| CN1CCN(c2ncc3nc(-c4ccc(Cl)cc4)c(=O)n(-c4ccccc4)c3n2)CC1 | > 20 µM |
| CN(C)Cc1ccccc1-c1cc(NCc2cccs2)ncn1 | > 20 µM |
| O=c1c(CCc2ccccc2)nc2cnc(N3CCOCC3)nc2n1Cc1cccs1 | > 20 µM |
| COc1cccc(Cn2c(=O)c(C)nc3cnc(N4CCN(C)CC4)nc32)c1 | > 20 µM |
| COc1ccccc1-c1cc(NCc2ccccc2)ncn1 | > 20 µM |
| O=C(c1cccc(F)c1)N1CCC2(CC1)CN(c1ccncc1)C2 | > 20 µM |
| Cn1cccc1C(=O)N1CCC[C@@]2(CCN(C(c3ccccc3)c3ccccc3)C2)C1 | > 20 µM |
| CN(C)c1ccc(-c2nc(NC3CCNCC3)c3ccccc3n2)cc1 | > 20 µM |
